The values that follow come from PubChem BioAssay (NCATS).

Inconclusive results are not listed. Where a call stands in place of a potency, no number is given. Active and inactive are the calls of the source. Unless noted, calls follow the shape of the dose curve; as a rule, active = well fitted curve in the direction sought with a large enough effect; inconclusive = small, poorly fitted or top-dose-only effect, or another doubt; inactive = no such curve, though single readings can be large; an effect the other way counts as inactive or inconclusive.

Chain of Pyruvate kinase PKM (Homo sapiens) (P14618 whole entry, looked up): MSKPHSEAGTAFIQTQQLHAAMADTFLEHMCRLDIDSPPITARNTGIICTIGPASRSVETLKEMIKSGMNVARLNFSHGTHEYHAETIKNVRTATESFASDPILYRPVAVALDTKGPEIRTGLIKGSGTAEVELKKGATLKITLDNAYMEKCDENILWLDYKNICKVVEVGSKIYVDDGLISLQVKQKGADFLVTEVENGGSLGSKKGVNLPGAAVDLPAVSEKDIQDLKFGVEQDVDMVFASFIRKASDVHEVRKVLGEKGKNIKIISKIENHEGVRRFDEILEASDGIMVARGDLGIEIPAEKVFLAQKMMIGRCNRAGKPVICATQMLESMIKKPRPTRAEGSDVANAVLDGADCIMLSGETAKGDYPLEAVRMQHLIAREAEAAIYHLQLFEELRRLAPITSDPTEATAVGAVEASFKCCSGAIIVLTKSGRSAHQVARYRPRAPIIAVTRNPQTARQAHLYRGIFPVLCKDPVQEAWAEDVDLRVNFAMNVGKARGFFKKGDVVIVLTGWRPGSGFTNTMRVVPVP

System in the first assay: not listed separately
Put plainly: MultiTox-Fluor Cytotoxicity Assay - LYMP1-001 - Live Cells (AID 947). Also: potency is read from the fitted curve at half-maximal effect. Conditions: LYMP1-001 lymphoblastoid cells, live-cell protease fluorescence viability; series mostly up to 92.2 µM.
Turning to `CCCCCCCCCCCC[N+](C)(C)CCOc1ccccc1`, the Potency was 25.1 µM (active).
For the compound `CNC(=O)Oc1cccc2ccccc12`, the Potency result was “inactive”.
Same read-out and setting: under `O=C(CCl)c1ccc(Cl)cc1Cl` stands 12.6 µM (active).
Turning to `CN(C)C(=S)SSC(=S)N(C)C`, the Potency is 39.8 µM (active).
For `CC[n+]1c(-c2ccccc2)c2cc(N)ccc2c2ccc(N)cc21`, the Potency was 25.1 µM (active).
In the case of `Oc1c(Br)cc(Br)cc1Br`, the Potency entry is “inactive”.
For the compound `COP(=O)(OC)OC=C(Cl)Cl`, the Potency result is “inactive”.
As for `C[C@@H]1C[C@@H]([C@H](O)CC2CC(=O)NC(=O)C2)C(=O)[C@@H](C)C1`, the Potency entry was “inactive”.

System in a further assay: not listed separately
The assay is described as follows: Cell Viability - LYMP1-002 - Assay at 16 hr (AID 948). Also: potency is read from the fitted curve at half-maximal effect. Conditions: LYMP1-002 lymphoblastoid cell viability; series mostly up to 92.2 µM. In outline:
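LYMP1-002 human lymphoblastoid cells, 2500/well; 5 hr 37 C; cpd 16 hr 37 C; CellTiter-Glo 30 min RT; luminescence (ATP). Concentration-response, Hill-fit AC50. Pos ctrl tetraoctylammonium bromide.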
In the case of `CCCCCCCCCCCC[N+](C)(C)CCOc1ccccc1`, the Potency was 15.8 µM (active).
For the compound `CNC(=O)Oc1cccc2ccccc12`, the Potency result was “inactive”.
Turning to `O=C(CCl)c1ccc(Cl)cc1Cl`, the Potency is 15.8 µM (active).
On to `CN(C)C(=S)SSC(=S)N(C)C`, for which the Potency is 20 µM (active).
As for `Oc1c(Br)cc(Br)cc1Br`, the Potency result was “inactive”.
As to `COP(=O)(OC)OC=C(Cl)Cl`, the Potency entry was “inactive”.
As to `C[C@@H]1C[C@@H]([C@H](O)CC2CC(=O)NC(=O)C2)C(=O)[C@@H](C)C1`, the Potency entry was “inactive”.

Another assay deals with Pyruvate kinase PKM (Homo sapiens) (UniProt P14618). The assay is described as follows: qHTS Assay for Activators of Human Muscle Pyruvate Kinase (AID 954; active = well fitted curve in the direction sought with a large enough effect, not every such curve was filed as active). Conditions: purified human muscle pyruvate kinase, luciferase-coupled luminescence, 1 h; series mostly up to 57.5 µM. The procedure:
NIH Molecular Libraries Screening Centers Network [MLSCN]
NIH Chemical Genomics Center [NCGC]
Wael M. Rabeh, Lyudmila Nedyalkova and Hee-Wan Park [Structural Genomics Consortium, 100 College St. Toronto, Ontario, Canada]
Human pyruvate kinase muscle 2 enzyme was supplied as a highly purified (>95% pure) preparation by the Structural Genomics Consortium in Toronto (Ontario, Canada) and was assayed for its ability to generate ATP from ADP using phosphoenolpyruvate (PEP) as a substrate. ATP generation was detected in a coupled reaction by luciferase-mediated luminescence, an ATP-dependent process. Pyruvate kinase substrates, PEP and ADP, were present in the assay at Km and approximately […]-fold below Km respectively. The enzyme was assayed at an intermediate level of activity to screen for inhibitors and activators.
NCGC Assay Protocol Summary:
Three uL of substrate mix (final concentration, 50 mM imidazole pH 7.2, 50 mM KCl, 7 mM MgCl2, 0.5 mM PEP, 0.1 mM ADP, 0.01% Tween 20, 0.05% BSA) was dispensed into 1536 well plates. 23 nL of compound were delivered by a pin tool and 1 uL of enzyme mix (final concentration, 0.1 nM pyruvate kinase, 50 mM imidazole pH 7.2, 0.05% BSA) was added. Plates were incubated at room temperature for 1 hour. Two uL of detection and kinase stop mix (PKLight, Cambrex) was added, the plates centrifuged, and luminescence read by a ViewLux (Perkin Elmer) at 5 second exposure/plate. Data were normalized to the uninhibited and AC100 inhibition (no enzyme or 110 uM N-methyl-2,3-diphenyl-1,2,4-thiadiazol-5-imine; CID: 682802; LOPAC-S-4063). To monitor activation, 0.3 nM pyruvate kinase was included in one control column.
Regarding `c1ccc2nc(N3CCNCC3)ccc2c1`, the result was inactive.
`COc1ccc(C(=O)N2CCCC2=O)cc1`: the compound was called inactive.
Consider `CN1[C@@H]2CC[C@H]1CC(OC(=O)c1cc(Cl)cc(Cl)c1)C2` (stereo not given in full), for which the call was inactive.
`C[C@H](N)[C@H](O)c1ccc(O)c(O)c1`: the compound was classed as inactive.
As for `O=C(O)c1nn(Cc2ccc(Cl)cc2Cl)c2ccccc12`, the compound was classed as inactive.
The same measure, in the same setting: under `COC(=O)C1=CCCN(C)C1` stands “inactive”; under `CCCCCCCCC(=O)NCc1ccc(O)c(OC)c1`, “inactive”.
In the case of `NC(=O)CN1CCCC1=O`, the compound was called inactive.

System in a further assay: not listed separately
The assay is described as follows: MultiTox-Fluor Cytotoxicity Assay - LYMP1-002 - Live Cells (AID 955).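 Also: cells exposed to compound for 16 hours.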 Also: potency is read from the fitted curve at half-maximal effect. Conditions: LYMP1-002 lymphoblastoid live-cell protease fluorescence viability; series mostly up to 46.1 µM. A digest of the protocol:
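Read-out is live-cell protease activity (cell-permeant GF-AFC substrate, fluorescence Ex/Em=405/510), where a decrease indicates acute toxicity. Human lymphoblastoid cells were treated 16 hours at 37 C in a concentration series, and AC50 values came from standard Hill modelling.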
On to `CCCCCCCCCCCC[N+](C)(C)CCOc1ccccc1`, for which the Potency was 10 µM (active).
The same measure, in the same setting: under `COC(=O)C1=C(C)NC(C)=C(C(=O)OC)C1c1ccccc1[N+](=O)[O-]` stands 31.6 µM (active); under `CNC(=O)Oc1cccc2ccccc12`, “inactive”.
As to `O=C(CCl)c1ccc(Cl)cc1Cl`, the Potency is 7.94 µM (active).
Regarding `CN(C)C(=S)SSC(=S)N(C)C`, the Potency was 10 µM (active).
As for `Oc1c(Br)cc(Br)cc1Br`, the Potency entry is “inactive”.
Same read-out and setting: next, `COP(=O)(OC)OC=C(Cl)Cl`: “inactive”.
As to `C[C@@H]1C[C@@H]([C@H](O)CC2CC(=O)NC(=O)C2)C(=O)[C@@H](C)C1`, the Potency result is “inactive”.

The target of another assay is Alpha-galactosidase (Coffea arabica) (UniProt Q42656). The assay is described as follows: Counterscreen for Glucocerebrosidase Inhibitors: qHTS Assay for Coffee Bean alpha-Galactosidase at pH 4.5 (AID 957). Conditions: purified coffee bean alpha-galactosidase, fluorogenic substrate; series mostly up to 76.9 µM. A digest of the protocol: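 Coffee bean alpha-galactosidase 2 nM, substrate 4-MU-alpha-Gal 80 uM, pH 4.5 citrate/Tween-20, 20 min RT. Cpd titration 0.7 nM–77 uM. Stop pH 10, fluorescence 365/440 nm; Hill-equation AC50.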
Chain of Alpha-galactosidase (Coffea arabica) (Q42656 whole entry, looked up): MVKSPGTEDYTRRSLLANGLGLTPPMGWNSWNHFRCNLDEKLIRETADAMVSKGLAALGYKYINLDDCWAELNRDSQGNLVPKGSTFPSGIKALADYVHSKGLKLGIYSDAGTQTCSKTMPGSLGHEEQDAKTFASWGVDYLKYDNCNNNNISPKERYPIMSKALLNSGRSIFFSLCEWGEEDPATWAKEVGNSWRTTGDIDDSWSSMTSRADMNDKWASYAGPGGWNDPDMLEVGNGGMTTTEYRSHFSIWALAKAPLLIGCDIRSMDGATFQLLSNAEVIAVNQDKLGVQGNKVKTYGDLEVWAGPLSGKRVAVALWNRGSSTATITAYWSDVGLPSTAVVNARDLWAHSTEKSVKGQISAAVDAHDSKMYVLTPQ
For orientation: Counterscreens check selectivity or assay interference.
For `c1ccc2nc(N3CCNCC3)ccc2c1`, the outcome was inactive.
On to `Oc1ccc(O)cc1`, for which the compound was classed as inactive.
The same measure, in the same setting: under `CCOC(=O)C(C)(C)Oc1ccc(Cl)cc1` stands “inactive”; under `COc1ccc(C(=O)N2CCCC2=O)cc1`, “inactive”; under `CN1[C@@H]2CC[C@H]1CC(OC(=O)c1cc(Cl)cc(Cl)c1)C2` (stereo not given in full), “inactive”.
As to `Cc1nc2sccn2c(=O)c1CCN1CCC(=C(c2ccc(F)cc2)c2ccc(F)cc2)CC1`, the outcome was inactive.
For the compound `C[C@H](N)[C@H](O)c1ccc(O)c(O)c1`, the compound was called inactive.
Take `COc1nc(C)nc(Cl)c1NC1=NCCN1`: the compound was called inactive.
Take `COc1ccc(CN(CCN(C)C)c2ccccn2)cc1`: the compound was classed as inactive.
`CCCn1cnc2c1c(=O)n(CCCCC(C)=O)c(=O)n2C`: the compound was called inactive.
Consider `O=C(c1ccc(F)cc1)C1CCN(CCn2c(=O)[nH]c3ccccc3c2=O)CC1`, for which the call was inactive.
On the same count and under the same terms, next, `Cc1ccc(=O)n(-c2ccccc2)c1`: “inactive”; `O=C(O)CCc1nc(-c2ccccc2)c(-c2ccccc2)o1`: “inactive”; `C[n+]1cc2c3c(ccc2c2ccc4cc5c(cc4c21)OCO5)OCO3`: “inactive”.
Consider `O=C(O)c1nn(Cc2ccc(Cl)cc2Cl)c2ccccc12`, for which the outcome was inactive.
As for `COC(=O)C1=C(C)NC(C)=C(C(=O)OC)C1c1ccccc1[N+](=O)[O-]`, the call was inactive.
As to `C[N+](C)(C)CCCCCCCCCC[N+](C)(C)C`, the call was inactive.
For the compound `C(=C\c1ccccc1)/CN1CCN(C(c2ccccc2)c2ccccc2)CC1`, the call was inactive.
Still for that read-out and setting: under `C=Cc1c(C)c2cc3[nH]c(cc4nc(cc5nc(cc1[nH]2)C(C)=C5CCC(=O)O)C(CCC(=O)O)=C4C)c(C)c3C=C` stands “inactive”; under `COc1ccc2c(c1)c(CC(=O)O)c(C)n2C(=O)c1ccc(Cl)cc1`, “inactive”.
As to `NC(N)=NCCC[C@H](N)C(=O)O`, the result was inactive.
`COC(=O)C1=CCCN(C)C1`: the compound was classed as inactive.
As to `Cn1c(=O)c2c(ncn2C)n(C)c1=O`, the compound was called inactive.
In the case of `CCCCCCCCC(=O)NCc1ccc(O)c(OC)c1`, the compound was classed as inactive.
Still for that read-out and setting: next, `Cc1cc(C(C)(C)C)c(O)c(C)c1CC1=NCCN1`: “inactive”; `Nc1c2c(nc3ccccc13)CCCC2`: “inactive”; `C[C@]12C=CC(=O)C=C1CC[C@H]1[C@@H]3C[C@@H](O)[C@](O)(C(=O)CO)[C@@]3(C)C[C@H](O)[C@@]12F`: “inactive”.
As to `NC(=O)CN1CCCC1=O`, the compound was called inactive.
As for `CCC(=O)c1ccc2c(c1)N(CCCN(C)C)c1ccccc1S2`, the compound was called inactive.
